37 compounds from PubChem BioAssay (NCI) can be followed below.

Where “and” joins values, the source holds several entries; their conditions need not be identical. Equal values may be shown once. About 83,000 compounds went through this panel and 20% of them were active in at least one assay; those are over-represented in the sample as a whole.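 Cells were grown in 96-well plates and exposed to the test compound at a single concentration for 48 hours; results are reported as percent growth, with values below 10 considered active.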 Calls of active or inactive are those of the source.

In this assay the test system is RPMI-8226 leukemia. Nature of the assay: NCI-60 one-dose screen, 48 h (100 = growth as untreated, 0 = no growth, -100 = all killed). As to conditions: 10 µM unless noted.
Consider `NC1=CC(=O)c2cccnc2C1=O`, for which the growth is -25.7% (active).
With `Cn1c(=O)c2c(nc(Nc3cc(=O)[nH]c(=O)[nH]3)n2Cc2ccccc2)n(C)c1=O`, the growth was 87.9% (inactive).
In the case of `O=C(c1ccc(Nc2nccc(NCCCNc3ccnc4cc(Cl)ccc34)n2)cc1)N1CCCCC1`, the growth is 81% (inactive).
With `COc1c(NC=O)c2c(c([N+](=O)[O-])c1OC)C(=O)OC2` the figure was 78% (inactive) and 96.5% (inactive).
Regarding `COc1ccc(Cl)cc1Nc1nc(C(F)(F)F)ccc1C(=O)N/N=C/c1ccc(N(C)C)cc1`, the growth was 108% (inactive).
Under `CC1=C2[C@@H](CC1)[C@]1(C)O[C@@](C3CC3)(C[C@H]1OC(=O)CO)[C@H]2OC(=O)/C=C/c1ccccc1` stands 84.3% (inactive).
With `CC/C=C\C/C=C\C[C@H](O)C/C=C1/C(=O)C=C[C@@H]1C/C=C\CCCC(=O)OC` the figure was -8.73% (active); with `Cc1[nH]c(C(=O)Nc2nc3ccc(NC(=O)CCN)cc3s2)c(Cl)c1Cl`, 78.4% (inactive); with `COc1cc(Cl)cc(-c2nn(C(=O)NS(=O)(=O)c3ccc(Cl)cc3)cc2-c2ccncc2)c1`, 77.2% (inactive).
On to `C[C@@H]1O[C@@H](O[C@H]2[C@@H](OC(=O)[C@]34CCC(C)(C)C[C@H]3C3=CC[C@@H]5[C@@]6(C)C[C@H](O)[C@H](O[C@@H]7O[C@H](CO)[C@@H](O)[C@H](O)[C@H]7O)[C@@](C)(CO)[C@@H]6CC[C@@]5(C)[C@]3(C)C[C@H]4O)OC[C@@H](O)[C@@H]2O)[C@H](O)[C@H](O[C@@H]2OC[C@@H](O)[C@H](O[C@@H]3OC[C@](O)(CO)[C@H]3O[C@@H]3OC[C@@H](O)[C@H](O)[C@H]3O)[C@H]2O)[C@H]1O[C@@H]1OC[C@](O)(CO)[C@H]1O`, for which the growth was 64% (inactive).
Under `Cc1c(O)c(O)cc2c3c(oc12)CC(c1ccc2c(c1)OCO2)CC3=O` (configuration not stated) stands 87.5% (inactive).
As to `COc1cc(F)c(/C=C/c2cc(/C=C/c3cc(OC)c(OC)cc3F)n(-c3cc(F)cc(F)c3)n2)cc1OC`, the growth was 18% (inactive).
Under `CN1CCN(CCCN2c3ccccc3Sc3ccc(Cl)cc32)CC1` stands 76.3% (inactive) and 92.3% (inactive); under `O=C(N=Nc1c(O)[nH]c2ccccc12)Nc1ccccc1Cl`, 84.8% (inactive).
With `OCCN1CCN(CC/C=C2\c3ccccc3Sc3ccc(Cl)cc32)CC1` the figure was -35.8% (active) and -38.4% (active).
As for `COc1nc2ccc(C)cc2cc1/C=[N+](\[O-])c1ccccc1`, the growth was 69.1% (inactive).
`O=C(CCN1CCOCC1)Nc1cccc(-n2cc(-c3ccncc3)c(-c3ccc(Cl)c(O)c3)n2)c1`: the growth was 17.1% (inactive).
For the compound `CN1CCN(c2ccc(Nc3ncc(C(N)=O)c(NCCCNC(=O)C4CCC4)n3)cc2)CC1`, the growth was 101% (inactive).
With `CN(C)c1ccc2nc3ccc(=O)cc-3sc2c1` the figure was 12.8% (inactive) and 13.8% (inactive); with `CC(=O)N1N=C(c2ccc(Nc3nc(Nc4ccc(F)cc4)nc(Nc4ccc(F)cc4)n3)cc2)CC1c1ccccc1` (configuration not stated), 33.9% (inactive).
Turning to `C/C=C(\C)C(=O)N[C@H]1CC[C@]2(C)C3CC[C@@]4(C)C(CC[C@@H]4C(C)N(C)C)C3CCC2[C@H]1OC(C)=O` (some centres not stated), the growth is -15.3% (active).
Consider `Cc1ccc(-c2nc3nc(-c4ccc(Cl)cc4)nc(N4CCCNCC4)c3o2)cc1`, for which the growth was -48.7% (active).
Under `Nc1n[nH]c2cccc(C#Cc3cccc(NC(=O)c4ccc(N5CCOCC5)c(C(F)(F)F)c4)c3)c12` stands -0.476% (active); under `O=C1C(c2c[nH]c3ccccc23)=C(c2coc3cc(Br)ccc23)C(=O)N1O`, 89.8% (inactive).
Take `Cc1cc(N2CCCCC2)nc(NCc2cc(Nc3ccnc4cc(Cl)ccc34)ccc2F)n1`: the growth is -38.9% (active).
For the compound `CC1(C)C(N)=Nc2cc(OCCCN3Cc4ccc(OCCc5cn(CC(=O)N6CCC(CCN7CCCC7)CC6)nn5)cc4C3)c(OCC3CC3)cc21`, the growth is 88.8% (inactive).
With `CS(=O)(=O)Nc1cc(-c2ccc3ncnc(Nc4ccc(F)c(Cl)c4)c3c2)cnc1Cl`, the growth is -24% (active).
Under `Cc1cnc(C(=O)NNc2nc3sc4c(c3c(=O)[nH]2)C(C)CCC4)cn1` (configuration not stated) stands 29.3% (inactive).
Regarding `Cn1cc2c(=O)nc3c(-c4nc5ccccc5[nH]4)n[nH]n3c2n1`, the growth was 50.6% (inactive).
In the case of `Cc1ccc(-c2nc3nc(-c4ccc(F)cc4)nc(N4CCCNCC4)c3o2)cc1`, the growth is -62.4% (active).
As to `COc1ccc2c(c1)c(-c1nc(-c3c[nH]c4c(Cl)nccc34)cs1)cn2C`, the growth was 78% (inactive).
As to `Cc1nc2sc(C(=O)Nc3cccc4ncccc34)c(N)c2cc1C(C)O` (configuration not stated), the growth is 75.8% (inactive).
In the case of `N=C(N)c1ccc(-c2ccc(-c3ccc(F)cc3)s2)nc1`, the growth is 5.51% (active).
In the case of `CN(C)CCCn1c2nc(=O)[nH]c(=O)c-2nc2cc(Cl)c(Cl)cc21`, the growth is 73.6% (inactive).
For the compound `Brc1ccc(/C=C(/C2=NCCN2)n2ccc3ccccc32)cc1`, the growth was 86.1% (inactive).
`CCOC(=O)c1c(-c2ccc(OC)cc2)c(C#N)c2c(C#N)c(N)nn2c1N`: the growth was 13.8% (inactive).
Under `COc1ccc(S(=O)(=O)Nc2cc(Sc3cccc4cccnc34)c(O)c3ccccc23)cc1` stands 5.31% (active).
